Measured values: PubChem BioAssay (NCI)
This is part of a sample that, as a whole, favours compounds with a hit. Of some 79,000 tested, about 15% had one in any assay. A number with no mark means an inactive call. Active and inactive are the calls of the source. No stated cut-off is given here; in the data, active means growth inhibition above about 70%; inactive means the rest.

Assay: NCI Yeast Anticancer Drug Screen. Data for the mlh1 rad18 strain (AID 175)
Settings: S. cerevisiae mlh1 rad18 strain growth inhibition, hits give high values
Method: Growth inhibition of yeast strains with defined genetic alterations is measured as a screen for potential anti-cancer activity. Selected strains with alterations in DNA damage repair or cell cycle control were exposed to compounds and growth inhibition was measured relative to vehicle treated controls. The strain used in this assay is mlh1 rad18

[1] = at 5.0 µM (retest, dose inferred, filed as 0.5)
[2] = at 50.0 µM (retest, dose inferred, filed as 5.0)

Compound | growth inhibition [1] | growth inhibition [2] | growth inhibition (at 50.0 µM)
O=C(O)COc1c(Cl)c(Cl)c(Cl)c(Cl)c1Cl.[Cu+2] | 22% | 99% (active) | 86.3% (active)
O=[N+]([O-])c1ccc(CC(c2ccc([N+](=O)[O-])cc2)(c2ccc([N+](=O)[O-])cc2)c2ccc([N+](=O)[O-])cc2)cc1 | 0% | 1% | 26.9%
CCOC(=O)CSC(=S)Nc1ccc(Cl)cc1 | 6% | 98% (active) | 93.7% (active)
COc1cc(-c2ccc(-[n+]3nc(Cc4ccc5c(c4)OCO5)nn3-c3ccccc3)c(OC)c2)ccc1-[n+]1nc(Cc2ccc3c(c2)OCO3)nn1-c1ccccc1 | 2% | 79% (active) | 91.4% (active)
CC(C)C(C)(C(=O)O)C(C)C | 1% | 0% | 2.75%
O=C1C=CC(=O)C(c2ccc(Cl)cc2)=C1 | 32% | 98% (active) | 90.8% (active)
COc1ccc(C2C(C#N)(C#N)C2(C#N)C#N)cc1 | 22% | 99% (active) | 92.7% (active)
Cc1ccc(S(=O)(=O)NNC(C[N+](=O)[O-])c2ccccc2)cc1 (configuration not stated) | 36% | 99% (active) | 96% (active)
O=C(Cc1ccccc1)c1ccccc1C(=O)NNc1ccccc1 | 5% | 22% | -0.75%
CCCCCCCCC(=O)Cl | 6% | 69% | 88.3% (active)
N#CN1CCCC(O)c2sc3ccccc3c2CC1 (configuration not stated) | -1% | -1% | -0.65%
O=C1CCCC/C1=C\c1ccc(Cl)c(Cl)c1 | 18% | 99% (active) | 99.2% (active)
C[n+]1c2ccccc2cc2[nH]c3ccccc3c21 | 90% (active) | 97% (active) | 77.3% (active)
CC1(C)CC(=O)C(C(c2ccc3c(c2)OCO3)N2CCOCC2)C(=O)C1 (configuration not stated) | -26% | -27% | 99.1% (active)
